A short description of assay [1]: NCI Yeast Anticancer Drug Screen. Data for the rad50 strain (AID 155).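 Also: 0% = growth of vehicle-only cultures of the same strain.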 Particulars: S. cerevisiae rad50 strain growth inhibition, active compounds read high. The procedure, abridged:
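DNA repair mutant yeast, compound exposure, growth read-out; inhibition is taken relative to vehicle.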

Assay [2] is described as follows: NCI Yeast Anticancer Drug Screen. Data for the mec2-1 strain (AID 157). The note with it: S. cerevisiae mec2-1 strain, active compounds read high. The procedure, abridged:
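Each compound was tested on mec2-1 yeast, a strain altered in DNA damage repair or cell cycle control. Growth inhibition is reported relative to vehicle.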

Assay [3] in a line: NCI Yeast Anticancer Drug Screen. Data for the sgs1 mgt1 strain (AID 161).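 Also: 0% = growth of cultures given vehicle only.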 The note with it: S. cerevisiae sgs1 mgt1 strain, active compounds read high. In outline:
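Genetically altered yeast, compound exposure, growth inhibition relative to vehicle.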

Assay [4] can be described thus: NCI Yeast Anticancer Drug Screen. Data for the cln2 rad14 strain (AID 165).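 Also: 0% = growth equal to vehicle treated cultures.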 Particulars: S. cerevisiae cln2 rad14 strain, active compounds read high. The procedure, abridged:
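Test compounds were added to cln2 rad14 yeast cultures; inhibition of growth was then determined by comparison with vehicle treatment.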

A short description of assay [5]: NCI Yeast Anticancer Drug Screen. Data for the bub3 strain (AID 167). Particulars: S. cerevisiae bub3 mutant strain, active compounds read high. In outline:
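In this screen, a yeast mutant lacking normal mitotic checkpoint function is challenged with compound. Relative growth versus vehicle gives the inhibition value.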

Assay [6] is described as follows: NCI Yeast Anticancer Drug Screen. Data for the mlh1 rad18 strain (AID 175). Particulars: S. cerevisiae mlh1 rad18 strain growth inhibition, active compounds read high. The procedure, abridged: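 Inhibition values reflect reduced growth of mutant yeast versus vehicle-treated controls following compound exposure; the mutations affect DNA damage repair.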
Where [7] appears, read: at 5.0 µM (retest, dose inferred, filed as 0.5).
Where [8] appears, read: at 50.0 µM (retest, dose inferred, filed as 5.0).

Compounds without any hit were thinned out: in the full panel of roughly 79,000, 15% have a hit. Unmarked numbers belong to inactive results. Active and inactive are the calls of the source. Rule as the data show it: active = growth inhibition above about 70%; inactive = the rest.

For `C=C(CN1CCOCC1)C(=O)c1ccccc1`, the growth inhibition in assay [1] (setting [7]) is -23%; in assay [1] (setting [8]), 66%; in assay [1] (at 50.0 µM), 74.5% (active); in assay [2] (setting [7]), 18%; in assay [2] (setting [8]) it was 80% (active); in assay [2] (at 50.0 µM), 90.2% (active). Besides, the growth inhibition in assay [3] (setting [7]) was 8%; in assay [3] (setting [8]), 73% (active); in assay [3] (at 50.0 µM) it was 85.5% (active); in assay [4] (setting [7]) it was -16%; in assay [4] (setting [8]), 24%; in assay [4] (at 50.0 µM), 60.9%. Further, the growth inhibition in assay [5] (setting [7]) is 3%; in assay [5] (setting [8]) it was 72% (active); in assay [5] (at 50.0 µM) it was 91% (active); in assay [6] (setting [7]), -13%; in assay [6] (setting [8]), 92% (active); in assay [6] (at 50.0 µM), 95% (active).
Regarding `O=C1Nc2c(Cl)cc(Cl)cc2/C1=N/N=C/c1ccccc1O`, the growth inhibition is 12% in assay [1] (setting [7]); 41% in assay [1] (setting [8]); 3.5% in assay [1] (at 50.0 µM); 13% in assay [2] (setting [7]); 42% in assay [2] (setting [8]); 17.1% in assay [2] (at 50.0 µM). The growth inhibition was 10% in assay [3] (setting [7]); 41% in assay [3] (setting [8]); 87.2% (active) in assay [3] (at 50.0 µM); 15% in assay [4] (setting [7]); 48% in assay [4] (setting [8]); 89.8% (active) in assay [4] (at 50.0 µM). In addition, the growth inhibition in assay [5] (setting [7]) is 18%; in assay [5] (setting [8]), 54%; in assay [5] (at 50.0 µM), 88.2% (active); in assay [6] (setting [7]), 15%; in assay [6] (setting [8]) it was 72% (active); in assay [6] (at 50.0 µM), 91% (active).
For `c1ccc(-c2cc(-c3cc(-c4ccccn4)[nH]n3)n[nH]2)nc1`, the growth inhibition was 5% in assay [1] (setting [7]); 4% in assay [1] (setting [8]); 17.2% in assay [1] (at 50.0 µM); 0% in assay [2] (setting [7]); -11% in assay [2] (setting [8]); 0.75% in assay [2] (at 50.0 µM). Further, the growth inhibition in assay [3] (setting [7]) was 0%; in assay [3] (setting [8]) it was 18%; in assay [3] (at 50.0 µM), 23.5%; in assay [4] (setting [7]), -1%; in assay [4] (setting [8]) it was -16%; in assay [4] (at 50.0 µM) it was 9.05%. Also, the growth inhibition is 4% in assay [5] (setting [7]); 7% in assay [5] (setting [8]); 3.4% in assay [5] (at 50.0 µM); -5% in assay [6] (setting [7]); 4% in assay [6] (setting [8]); 19.6% in assay [6] (at 50.0 µM).
In the case of `COC1=C(C)C(=O)C2=C(C1=O)C1C3CC4=C(C(=O)C(OC)=C(C)C4=O)C(CNC(=O)C(C)=O)N3C(C#N)C(C2)N1C` (configuration not stated), the growth inhibition in assay [1] (setting [7]) is 78% (active); in assay [1] (setting [8]) it was 98% (active); in assay [1] (at 50.0 µM), 90.2% (active); in assay [2] (setting [7]), 53%; in assay [2] (setting [8]) it was 99% (active); in assay [2] (at 50.0 µM) it was 92% (active). In addition, the growth inhibition in assay [3] (setting [7]) is 35%; in assay [3] (setting [8]), 99% (active); in assay [3] (at 50.0 µM) it was 91.7% (active); in assay [4] (setting [7]), 88% (active); in assay [4] (setting [8]) it was 96% (active); in assay [4] (at 50.0 µM), 89.6% (active). Also, the growth inhibition is 22% in assay [5] (setting [7]); 98% (active) in assay [5] (setting [8]); 90.2% (active) in assay [5] (at 50.0 µM); 51% in assay [6] (setting [7]); 99% (active) in assay [6] (setting [8]); 88.3% (active) in assay [6] (at 50.0 µM).
For `COP(=O)(OC)/C(=C/c1cn(C(c2ccccc2)(c2ccccc2)c2ccccc2)cn1)NC=O`, the growth inhibition was 5% in assay [1] (setting [7]); 16% in assay [1] (setting [8]); 2.1% in assay [1] (at 50.0 µM); 2% in assay [2] (setting [7]); -5% in assay [2] (setting [8]); 60.7% in assay [2] (at 50.0 µM). For the same compound, the growth inhibition in assay [3] (setting [7]) is -4%; in assay [3] (setting [8]), 41%; in assay [3] (at 50.0 µM) it was 79.9% (active); in assay [4] (setting [7]), 1%; in assay [4] (setting [8]) it was 14%; in assay [4] (at 50.0 µM), 0.6%. Further, the growth inhibition is 0% in assay [5] (setting [7]); 9% in assay [5] (setting [8]); -1.7% in assay [5] (at 50.0 µM); -12% in assay [6] (setting [7]); 40% in assay [6] (setting [8]); 39.2% in assay [6] (at 50.0 µM).
On to `CC(C)C1=C2CCC3(C)C(CCC4C5C6OCC5(CCC6(C)C)CCC43C)C2(C)CC1` (configuration not stated), for which the growth inhibition was 22% in assay [1] (setting [7]); 49% in assay [1] (setting [8]); 72.5% (active) in assay [1] (at 50.0 µM); 6% in assay [2] (setting [7]); 40% in assay [2] (setting [8]); 77.5% (active) in assay [2] (at 50.0 µM). In addition, the growth inhibition in assay [3] (setting [7]) was 19%; in assay [3] (setting [8]), 69%; in assay [3] (at 50.0 µM) it was 82.3% (active); in assay [4] (setting [7]), 27%; in assay [4] (setting [8]), 62%; in assay [4] (at 50.0 µM) it was 83.7% (active). In addition, the growth inhibition was 10% in assay [5] (setting [7]); 57% in assay [5] (setting [8]); 77% (active) in assay [5] (at 50.0 µM); 17% in assay [6] (setting [7]); 45% in assay [6] (setting [8]); 65.5% in assay [6] (at 50.0 µM).
Consider `CCCCCCSc1nn(CCC#N)c(=O)[nH]c1=O`, for which the growth inhibition in assay [1] (setting [7]) is -1%; in assay [1] (setting [8]) it was -36%; in assay [1] (at 50.0 µM) it was 96% (active); in assay [2] (setting [7]) it was 5%; in assay [2] (setting [8]), 36%; in assay [2] (at 50.0 µM), 93.5% (active). Besides, the growth inhibition is 1% in assay [3] (setting [7]); 40% in assay [3] (setting [8]); 91.5% (active) in assay [3] (at 50.0 µM); 13% in assay [4] (setting [7]); 10% in assay [4] (setting [8]); 78.5% (active) in assay [4] (at 50.0 µM). Further, the growth inhibition in assay [5] (setting [7]) is 24%; in assay [5] (setting [8]) it was -6%; in assay [5] (at 50.0 µM), 74.8% (active); in assay [6] (setting [7]), 3%; in assay [6] (setting [8]), 21%; in assay [6] (at 50.0 µM), 96.7% (active).
Consider `O/N=C\c1ccc(-c2ccccc2)cc1`, for which the growth inhibition is -17% in assay [1] (setting [7]); 87% (active) in assay [1] (setting [8]); 74% (active) in assay [1] (at 50.0 µM); -13% in assay [2] (setting [7]); 64% in assay [2] (setting [8]); 47.6% in assay [2] (at 50.0 µM). For the same compound, the growth inhibition in assay [3] (setting [7]) is -8%; in assay [3] (setting [8]), 88% (active); in assay [3] (at 50.0 µM), 87% (active); in assay [4] (setting [7]), 17%; in assay [4] (setting [8]), 67%; in assay [4] (at 50.0 µM), 51.1%. Also, the growth inhibition in assay [5] (setting [7]) was 2%; in assay [5] (setting [8]), 83% (active); in assay [5] (at 50.0 µM), 77.7% (active); in assay [6] (setting [7]) it was 6%; in assay [6] (setting [8]), 91% (active); in assay [6] (at 50.0 µM) it was 49.6%.
For the compound `Oc1ccc(C2(c3ccc(O)c(Cl)c3)CC3CCC2C3)cc1Cl` (configuration not stated), the growth inhibition was 98% (active) in assay [1] (setting [7]); 98% (active) in assay [1] (setting [8]); 98% (active) in assay [1] (at 50.0 µM); 99% (active) in assay [2] (setting [7]); 99% (active) in assay [2] (setting [8]); 99.2% (active) in assay [2] (at 50.0 µM). The growth inhibition was 99% (active) in assay [3] (setting [7]); 98% (active) in assay [3] (setting [8]); 99.3% (active) in assay [3] (at 50.0 µM); 99% (active) in assay [4] (setting [7]); 98% (active) in assay [4] (setting [8]); 99% (active) in assay [4] (at 50.0 µM). Also, the growth inhibition in assay [5] (setting [7]) is 99% (active); in assay [5] (setting [8]), 98% (active); in assay [5] (at 50.0 µM), 98.8% (active); in assay [6] (setting [7]), 99% (active); in assay [6] (setting [8]) it was 97% (active); in assay [6] (at 50.0 µM) it was 98.7% (active).

The record behind these values is PubChem BioAssay (NCI).
